RORgamma inh: blocks mouse ROR gamma transcriptional activity | P51450 | AID 2551 | 310,000 tested, 5.4% active | Drosophila S2 Gal4-RORgamma UAS-luciferase reporter, 20 h | Potency, µM (top dose mostly 53.6 µM), hits mostly inhibitors; further: nearly all actives have a fitted effect of over 60% in size
Target sequence (P51450 whole entry, looked up, the tested form may be a part): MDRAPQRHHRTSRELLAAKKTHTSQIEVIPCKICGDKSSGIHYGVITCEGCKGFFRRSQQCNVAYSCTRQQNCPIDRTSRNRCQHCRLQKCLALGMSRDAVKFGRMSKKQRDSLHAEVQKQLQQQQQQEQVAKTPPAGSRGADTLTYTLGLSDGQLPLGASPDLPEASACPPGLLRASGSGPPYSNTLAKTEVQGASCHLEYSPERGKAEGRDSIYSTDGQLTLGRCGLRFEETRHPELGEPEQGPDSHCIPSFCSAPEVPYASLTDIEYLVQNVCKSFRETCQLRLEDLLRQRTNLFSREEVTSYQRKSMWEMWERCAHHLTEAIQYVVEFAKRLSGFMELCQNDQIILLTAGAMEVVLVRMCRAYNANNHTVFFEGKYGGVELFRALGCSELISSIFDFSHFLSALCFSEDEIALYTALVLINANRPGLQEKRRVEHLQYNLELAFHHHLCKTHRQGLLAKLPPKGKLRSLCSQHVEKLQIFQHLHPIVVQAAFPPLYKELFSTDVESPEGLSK
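A Gal4/UAS one-hybrid system in insect cells: metallothionein-promoter Gal4–ROR gamma fusion plus Photinus luciferase reporter. Copper sulfate 700 uM final, 20 hr ambient incubation, luminescent detection after 10 min with reagent.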
Sfp PPTase inh: Sfp phosphopantetheinyl transferase inhibition; Q9F4F7; Biochemical Sfp PPTase activity, qHTS; Potency, µM, usual class: inhibitors; 310,000 tested, 3.5% active; AID 1490;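 further: the enzyme is Sfp with the accession as filed and its product quenches rhodamine fluorescence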
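Fluorescence-quenching assay: 15 nM Sfp-PPTase preincubated 15 min at room temperature with compound, then 5 uM rhodamine-CoA and 12.5 uM BHQ-2-labelled YbbR peptide added. Fluorescence (ex 525/em 598 nm) read at start and after 30 min; difference gives rate.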
PINK1 expr mod: modulators of PINK1 expression | 410,000 tested, 0.2% active | PINK1 immunofluorescence, high-content cytometry, 24 h | Potency, µM (series often up to 76.6 µM), actives largely listed as activators; active means well fitted activation curve with a large enough effect; inconclusive means small, poorly fitted or top-dose-only effect; cell line not stated here; further: nearly all actives have a fitted effect of over 65% in size
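PINK1 protein level read as immunofluorescence by microplate cytometer in a fixed, stained stable cell line after 24 h exposure to five compound concentrations, with CCCP as control.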
ClpP mod: qHTS Assay for Activators of ClpP; Potency, µM (highest dose often 57.5 µM); AID 651965, 2013; 340,000 tested, 1.9% active; purified B. subtilis ClpP, FRET peptide cleavage, 20 min; ATP-dependent Clp protease proteolytic subunit (Bacillus subtilis (strain 168)), P80244; active means well fitted falling curve with a large enough effect; inconclusive means small, poorly fitted or top-dose-only effect; inactive means no such curve, though single readings can be large or run the other way; further: the source files actives as falling curves though it sought activators and does not explain the sign; nearly all actives have a fitted effect of over 65% in size
Target sequence (P80244 whole entry, looked up): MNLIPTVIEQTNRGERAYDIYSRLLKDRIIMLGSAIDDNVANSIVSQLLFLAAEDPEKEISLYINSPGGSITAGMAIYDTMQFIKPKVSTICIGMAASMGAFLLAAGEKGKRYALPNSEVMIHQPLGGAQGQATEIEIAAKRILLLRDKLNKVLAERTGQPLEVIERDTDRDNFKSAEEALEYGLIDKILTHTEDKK
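Purified B. subtilis ClpP, 10 microg/mL final in Tris/HCl pH8 with KCl, BSA, glycerol and Tween-20, cleaved an Abz/nitrotyrosine-quenched decapeptide. Fluorescence (ex 320, em 430) was read at 0 and 20 min at room temperature. Delta was normalized to 5.8 microM ADEP and DMSO/no-enzyme controls.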
VP16 counter: Gal4-VP16 reporter inhibition counter-screen; Potency, µM (titrated, usually from 53.6 µM), usual class: inhibitors; 310,000 tested, 3.5% active; Drosophila S2 Gal4-VP16 UAS-luciferase, luminescence, 20 h;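 further: Gal4-VP16 expression switched on by copper sulfate through the metallothionein promoter; nearly all actives have a fitted effect of over 50% in size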
Epigenetic derep: regulators of epigenetic silencing causing reporter derepression in mouse cells; 280,000 tested, 0.2% active; murine LDR cells, GFP reporter derepression, 30 h; Potency, µM (series often up to 53.9 µM), hits mostly activators; further: nearly all actives have a fitted effect of over 60% in size
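In this reporter-derepression format, murine cells bearing a silenced integrated CMV-GFP locus incubate with test compound (30 h, 37 C), then are washed and imaged; fluorescent objects of 20–120 um count as induced cells.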
Hits are given with their value; i = inactive; ? = inconclusive; nt = no result shown; [ ] = another dose, or the depositor's remark. A selection: hits, their analogues and other compounds. The true share with any hit is near 8.1%. Unless noted, the call rests on the fitted dose curve; in most records, active means well fitted curve in the direction sought with a large enough effect; inconclusive means small, poorly fitted or top-dose-only effect, or another doubt; inactive means no such curve, though single readings can be large; an effect the other way counts as inactive or inconclusive.

SMILES | RORgamma inh | Sfp PPTase inh | PINK1 expr mod | ClpP mod | VP16 counter | Epigenetic derep
O=C1C(=O)c2ccc(-c3ccccc3)cc2-c2ccccc21 | 3.2µM | i | i | i | 3.5µM | i
COc1ccc2nc3c(nc2c1)C(=O)c1ccccc1-3 | nt | nt | nt | nt | nt | i
CCOc1ccccc1NC(=O)COc1cccc2c(=O)n(CCOC)ccc12 | nt | nt | i | i | nt | i
S=C(NCc1ccccn1)Nc1cccc(Cl)c1 | 6.3µM | i | i | i | 13µM | i
CC1=NCCN1CCNC(=O)Nc1ccc(F)cc1 | i | i | i | nt | i | i
CC(=O)Nc1ccc(NC2=CC(=O)c3ccccc3C2=O)cc1 | i | 56.2µM | i | nt | ? | nt
Oc1ccc(NC(=S)N=Nc2c(O)[nH]c3ccc(Br)cc23)cc1 | 10µM | i | i | nt | ? | ?
COCCN(Cc1ccccc1)C(=S)Nc1ccc(Cl)cc1 | 7.08µM | i | i | i | i[10 µM] | i
CC1CCN(c2ccc(-c3cccc(NC(=O)c4ccco4)c3)nn2)CC1 | nt | nt | i | nt | nt | nt
CC(C(=O)c1ccccc1)[n+]1cccc(Cl)c1 (stereo not drawn) | nt | nt | i | i | nt | nt
COc1ccc(NC(=S)NC(C)C(c2ccccc2)N2CCOCC2)cc1 (stereo not drawn) | 4.5µM | i | i | nt | ? | i
Nc1ccc(/C=C/c2nccc3ccccc23)cc1 | nt | nt | i | i | nt | nt
CC1CCN(CC(=O)N2CCCc3c2c(=O)oc2ccc(OCc4ccccc4)cc32)CC1 | ? | ? | ? | ? | ? | i
CC(C)CCC(CCNCc1ccccn1)c1ccc(Cl)cc1 (stereo not drawn) | 11µM | ? | i | nt | i | nt
COc1ccc(C(=S)N2CCN(c3ccccc3Cl)CC2)cc1OC | i | 35µM | i | i | i | i
CC(C)c1ccc(NC(=O)c2cnc3sc(N4CCCC4)nn3c2=O)cc1 | nt | nt | i | i | nt | i
N#Cc1cc2cc3c(cc2nc1N1CCOCC1)OCO3 | i | i | i | 31.6µM | i | i
COc1nn(-c2ccccc2)c(=O)c(Cl)c1Cl | ? | i | i | i | 11µM | nt
Cc1ccc(N=Cc2c(O)ccc3ccccc23)cc1F | 5µM | i | i | i | ? | ?
CC(=O)c1cccc(NC(=O)Nc2cc3sccc3n2C)c1 | i | 39.8µM | nt | nt | i | i
CCCCN(CC)CCNC(=O)Cn1cc2c(n1)-c1c(oc(C(=O)N3CCCC3)c1C)CC2 | 15.8µM | i | i | i | ? | i
CCOc1ccc2[nH]c(=O)c(CN(Cc3ccc(C)cc3)C(=O)N3CCCC3)cc2c1 | i | i | i | 31.6µM | i | i
COc1ccc2c(c1)O[C@H](c1ccc3c(c1)OCO3)[C@@H](OC(=O)NCc1ccc3c(c1)OCO3)C2=O | i | i | nt | nt | i | i
Cc1c(C(=O)Nc2ccccn2)oc2c(Cl)cccc12 | nt | nt | i | i | nt | nt
C/C(=N\NC(=O)COc1ccccc1)c1ccc(O)cc1 | i | i | i | nt | i | i
SMILES | RORgamma inh | Sfp PPTase inh | PINK1 expr mod | ClpP mod | VP16 counter | Epigenetic derep
CCCSc1nc(-c2ccccc2)[nH]c1S(=O)(=O)c1ccc(C)cc1 | nt | nt | i | i | nt | i
C/C=C/OC(=O)NC(c1cccc(C)c1)[C@@]1(C(=O)OCC)CCCC1=O (stereo partly drawn) | i[10 µM] | i | nt | nt | i[10 µM] | i[10.1 µM]
COc1ccccc1NS(=O)(=O)c1cc(N)ccc1N1CCCCC1 | i | 11.2µM | i | i | i | i
CCCCN(C)C(=S)Nc1ccc2nc(N3CCN(CC)CC3)cc(C)c2c1 | i | i | i | i | i | i
O=C(c1cccc(S(=O)(=O)N2CCc3ccccc3C2)c1)N1CCN(c2ccc(O)cc2)CC1 | i | i | i | 32µM | i | i
CC1(C)Cc2c(sc(N)c2C#N)C(C)(C)N1 | i | 18µM | i | i | i | i
CCC1CCCCN1S(=O)(=O)c1ccc(N2CCCCS2(=O)=O)cc1 (stereo not drawn) | nt | nt | i | i | nt | i
N#CC1=C(S)N(c2ccccc2)C(c2ccc(-c3ccccc3Cl)o2)NC1=O (stereo not drawn) | i | 39.8µM | i | i | ? | i
CCCC(=O)n1nc(-c2ccco2)nc1SCc1ccccc1 | i | 50µM | i | i | ? | i
C=C(C)COc1ccc(-c2[nH]ncc2-c2ccc(Br)cc2)c(O)c1 | 7.9µM | i | i | i | 10µM | i
CCc1c(C)nc2ncnn2c1Nc1ccc(C)cc1 | i | i | i | i | i | nt
Cc1ccc(-c2csc3nnc(SCC(=O)Nc4nsc(-c5ccccc5)n4)n23)cc1 | i | i | i | i | i | i
O=C(Cc1cccs1)Nc1cccc(-c2nnc(-c3ccco3)o2)c1 | i | i | i | nt | i[10 µM] | i
O=S(=O)(Nc1cccc2cccnc12)c1ccc(Br)s1 | 0.562µM | i | nt | nt | 1.12µM | nt
COc1ccc(OC)c(N(C)S(=O)(=O)c2ccc3c(c2)NC(=O)CC(=O)N3)c1 | nt | nt | i | i | nt | i
CNc1sc(C(=O)c2ccc(F)cc2)c(N)c1-c1nc2ccccc2s1 | 10µM | i | i | i | ? | i
COc1ccc(N2CCN(C(=O)c3ccc4c(c3)NC(=O)C(CSCc3cccc(F)c3)N4)CC2)cc1 (stereo not drawn) | i | 56µM | nt | nt | i | nt
COc1ccccc1N1CCN(CC(=O)N2CCCC2)CC1 | i | 50µM | i | nt | i | i
CCN(CC)c1ccc2cc(-c3nc(-c4cc(OC)c(OC)c(OC)c4)no3)c(=O)oc2c1 | nt | nt | i | i | nt | 13µM
CCOC(=O)C(C(=O)Nc1cccc(C)n1)C1CCCCC1 (stereo not drawn) | i | i | i | i | i | i
CCCN1CNC(=S)N(c2ccccc2C)C1 | 11.2µM | i | i | nt | ? | i
CCCCC(=O)c1c(O)c2ccccc2oc1=O | i | i | i | i | i | i
Cc1oc(-c2ccc(C(=O)NCCC(C)C)cc2)nc1CS(=O)(=O)c1ccccc1 | nt | nt | i | i | nt | i
O=c1cc(O)nc(-c2ccccc2)s1 | i | 13µM | i | nt | ? | i
O=[N+]([O-])c1cc(C(F)(F)F)ccc1NCCc1c[nH]c2ccc(O)cc12 | i | i | 11µM | i | ? | i
CCOCCCN(Cc1ccco1)C(=O)c1cc2c(s1)-c1c(C)cccc1OC2 | nt | nt | i | i | nt | i
CCCCN(c1nc2ccccc2nc1Cl)S(=O)(=O)c1ccc(C)cc1 | i | i | i | i | 2.5µM | nt
COc1cc(NC(=O)C(Cc2ccccc2)NS(=O)(=O)c2cccs2)cc(OC)c1 (stereo not drawn) | nt | nt | i | i | nt | i
